From PubChem
Sampled rows, rich in hits. Any-hit rate of the full collection: about 2.4%.
Arbovirus anti = blocks arbovirus infection. AID 1251. hit rate 0.37% among 200,000. arbovirus infection cell-based antiviral screen. inhibition, % at 10 µM; in the data active = inhibition above about 30%
Pf gamet viab = inhibitors of late stage P. falciparum gametocyte viability | P. falciparum stage V gametocytes, ATP luminescence, 24 h | inhibition, % at 10.9 µM | hit rate 0.065% among 150,000 | AID 743093;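 active = inhibition above the mean plus 3 SD of compounds within the control limits, set per campaign, cut at about 38% in these data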;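 note: 0% = DMSO wells and 100% = medium only without gametocytes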
MEKK3 PB1 HTS = MEKK3-MEK5 PB1 interaction, increase or decrease; bead-based flow cytometry, Alexa488-MEK5 binding to MEKK3; actives lie on both sides; 0 = blocked by unlabeled MEK5, 100 = vehicle; AID 1529; Q99759; binding response (% of control), % at 10 µM; hit rate 1.4% among 290,000;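 active = binding response more than 3 SD above or below the average of its plate-row segment, actives on both sides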;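 note: Alexa488 bead fluorescence after subtracting the streptavidin-only scavenger bead signal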
Target sequence (Q99759 whole entry, looked up): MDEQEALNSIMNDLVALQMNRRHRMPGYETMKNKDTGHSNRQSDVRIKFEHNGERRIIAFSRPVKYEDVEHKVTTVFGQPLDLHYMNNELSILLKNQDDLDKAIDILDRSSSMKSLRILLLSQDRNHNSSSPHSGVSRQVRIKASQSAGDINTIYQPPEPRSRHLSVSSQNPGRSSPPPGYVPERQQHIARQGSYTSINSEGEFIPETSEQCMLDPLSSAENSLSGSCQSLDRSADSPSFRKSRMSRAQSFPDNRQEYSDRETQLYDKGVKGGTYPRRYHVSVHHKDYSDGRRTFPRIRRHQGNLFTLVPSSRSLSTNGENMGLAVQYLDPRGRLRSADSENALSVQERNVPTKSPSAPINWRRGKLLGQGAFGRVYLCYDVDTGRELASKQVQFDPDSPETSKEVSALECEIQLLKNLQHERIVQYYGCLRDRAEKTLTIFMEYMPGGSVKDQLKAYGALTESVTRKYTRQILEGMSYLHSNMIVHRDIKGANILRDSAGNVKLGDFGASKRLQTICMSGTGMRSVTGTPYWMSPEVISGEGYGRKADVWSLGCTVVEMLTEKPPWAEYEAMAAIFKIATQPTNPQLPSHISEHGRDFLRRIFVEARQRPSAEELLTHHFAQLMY
MEKK2 mut-MEK5 = signal of MEK5 binding to mutant human MEKK2 PB1 domain; hit rate 0.35% among 290,000; bead flow cytometry, Alexa488-MEK5 binding to MEKK2 mutant; percent response, % at 10 µM; in the data active = percent response above about 24%, passing the limit was not always enough
MEKK2 WT-MEK5 = raises or lowers MEK5 binding to wildtype human MEKK2 PB1 domain; binding response (% of control), % at 10 µM; Q9Y2U5; bead flow cytometry, Alexa488-MEK5 binding to MEKK2 WT; actives lie on both sides; AID 1531; hit rate 1.1% among 290,000; in the data active = binding response below about 67% or above about 130%
MEKK2wt confirm = raises or lowers MEK5 binding to wildtype human MEKK2, retest | shares compounds with MEKK3 PB1 HTS | bead flow cytometry, Alexa488-MEK5 binding to MEKK2 WT; actives lie on both sides | binding response (% of control), % at 10 µM | hit rate 2.4% among 5,900; in the data active = binding response below about 16% or above about 210%; inactive = in between
MEKK2mut-MEK5 = signal of MEK5 binding to mutant human MEKK2, retest; shares compounds with MEKK3 PB1 HTS; bead flow cytometry, Alexa488-MEK5 binding to MEKK2 mutant; percent response, % at 10 µM; hit rate 2% among 5,900; AID 1893; in the data active = percent response mostly above about 71%, no sharp cut-off; inactive = mostly below about 38%;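 note: higher means compound restores mutant binding toward wildtype level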
MEKK3-MEK5 inh = MEKK3-MEK5 PB1 inhibition, single concentration confirmation | shares compounds with MEKK3 PB1 HTS | bead flow cytometry, Alexa488-MEK5 binding to MEKK3; active compounds read low | binding response (% of control), % at 10 µM | hit rate 1.8% among 5,900;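 active = binding response below 72% of control, or above a set upper limit, though filed actives all read lower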;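 note: 100% = DMSO only wells and 0% = binding blocked by excess unlabeled MEK5; lower values mean stronger disruption of MEK5 binding to MEKK3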
Numbers without * were called inactive; nt = no result given; [ ] = another dose, or the depositor's remark.

SMILES	Arbovirus anti	Pf gamet viab	MEKK3 PB1 HTS	MEKK2 mut-MEK5	MEKK2 WT-MEK5	MEKK2wt confirm	MEKK2mut-MEK5	MEKK3-MEK5 inh
Cc1ccc(CNC(=O)c2ccc3nc4[nH]c5ccccc5c4nc3c2)cc1	-26.7	-0.6	72.0*[inhibitor]	-1.0	97.0	91.0	-3.0	97.0
O=C(CCNC(=O)c1ccccc1)Nc1ccc(F)c(Cl)c1	-4.3	nt	138.0*	1.0	108.0	103.0	5.0	102.0
CC(=O)Nc1nc(Cn2nnc(-c3ccc4c(c3)OCO4)n2)nc(N(C)C)n1	9.9	-6.8	104.0	10.0	104.0	nt	nt	nt
O=C(Nc1ccccc1F)c1cc(S(=O)(=O)N2CCOCC2)cs1	nt	nt	104.0	4.0	106.0	nt	nt	nt
Cc1cc(C)n2nc(CCCO)nc2n1	8.2	12.2	nt	nt	nt	nt	nt	nt
CC(C)OC(=O)NC(Nc1ccccc1C(=O)O)(C(F)(F)F)C(F)(F)F	nt	-3.0	132.0*	29.0	134.0	101.0	1.0	100.0
Cc1ccc(OCC(=O)Nc2ccc(NC(=O)c3ccccc3)c(C)c2)cc1	nt	nt	98.0	-5.0	95.0	nt	nt	nt
Cc1ccc(C(=O)N/C(=C\c2cccs2)C(=O)NCCc2c[nH]c3ccccc23)cc1	-21.4	11.9	129.0*	0.0	104.0	97.0	-3.0	103.0
CCOCCCNC(=O)c1cc2c(-c3ccc(Cl)cc3)nn(C)c2s1	-3.9	nt	116.0	7.0	125.0	nt	nt	nt
CCC(C)n1c(SCc2ccccc2)nc2ccsc2c1=O (centres undefined)	19.2	nt	151.0*	1.0	108.0	96.0	-1.0	97.0
Cc1ccc(Nc2c(-c3ccccc3O)nc3ncccn23)cc1	nt	-8.5	130.0*	28.0	108.0	96.0	-1.0	98.0
Cc1cc(C)nc(-n2ncc3c2CC(c2cccc(Cl)c2)CC3=O)n1 (centres undefined)	-13.9	nt	111.0	0.0	104.0	nt	nt	nt
Cc1cc(=O)oc2cc(OCc3ccc(C(=O)OCC(=O)Nc4ccc(N(C)C)cc4)cc3)ccc12	4.8	1.1	108.0	1.0	97.0	nt	nt	nt
CCCCc1nc2sc3c(SCCN(C)C)ncnc3c2c2c1CCC2	nt	-16.1	100.0	29.0	152.0*	198.0	63.0	106.0
Cn1nc(C(F)(F)F)c(-c2cccc(C(F)(F)F)c2)c1NC(=O)Nc1ccc(F)cc1	nt	-6.8	88.0	-14.0	95.0	nt	nt	nt
O=C(N/N=C/c1ccccc1)NC1CCCCC1	-4.1	nt	67.0*[inhibitor]	0.0	102.0	95.0	-4.0	93.0
COC(=O)CCN(c1ccccc1)S(=O)(=O)c1cc(-c2cc(C)no2)ccc1OC	nt	nt	100.0	-5.0	98.0	nt	nt	nt
COc1ccccc1NC(=O)N1CCCC1C(=O)Nc1nnc(C(C)C)s1 (centres undefined)	-0.8	nt	3.0*[inhibitor]	-14.0	3.0*[inhibitor]	108.0	10.0	106.0
COc1ccc([C@H]2C(C#N)=C([S-])N[C@](C)(O)[C@@H]2[n+]2ccccc2)cc1	nt	-10.4	82.0	-10.0	89.0	nt	nt	nt
CN(C)CCCn1c(SCC(=O)N2c3ccccc3Sc3ccccc32)nc2ccccc2c1=O	-30.6	-7.6	103.0	45.0	166.0*	157.0	25.0	102.0
O=C1Nc2cc(C(=O)NCCCN3CCOCC3)ccc2S/C1=C/c1ccccc1F	nt	nt	105.0	3.0	115.0	nt	nt	nt
CCN(CC)S(=O)(=O)c1cccc(-c2nnc(SCC(=O)N3CCC(C(=O)O)CC3)n2N)c1	7.9	6.9	nt	nt	nt	nt	nt	nt
COc1cc(C(=O)NCc2ncccc2C)ccc1OC1CCN(C(C)=O)CC1	nt	nt	105.0	12.0	110.0	nt	nt	nt
Clc1ccc(OCCCN2CCCC2)cc1Cl	-7.7	nt	131.0*	1.0	107.0	115.0	5.0	104.0
O=C1c2ccccc2-c2onc3ccc(NCc4ccco4)c1c23	-22.9	nt	52.0*[inhibitor]	-18.0	53.0*[inhibitor]	63.0	-22.0	59.0*
SMILES	Arbovirus anti	Pf gamet viab	MEKK3 PB1 HTS	MEKK2 mut-MEK5	MEKK2 WT-MEK5	MEKK2wt confirm	MEKK2mut-MEK5	MEKK3-MEK5 inh
CCCN1CCN(CCCNC(=O)c2ccc3c(c2)NC(=O)c2ccccc2S3)CC1	nt	nt	101.0	3.0	109.0	nt	nt	nt
CCNC(=O)c1ccc(C23CC4CC(CC(C4)C2)C3)o1	1.1	-1.5	103.0	0.0	102.0	nt	nt	nt
Cc1ccnc(NC(=O)C2(c3cccs3)CCOCC2)c1	-1.3	-13.8	145.0*	0.0	107.0	1.0*[inhibitor]	-29.0	2.0*
CCN(CC)c1nc2cc(C)ccc2cc1/C=C(\C#N)C(N)=O	-2.5	2.5	94.0	-10.0	86.0	nt	nt	nt
Cc1oc2ccc(NS(=O)(=O)c3ccccc3)cc2c1C(=O)Nc1ccccc1	-11.0	-1.3	129.0*	-1.0	94.0	100.0	0.0	105.0
CCC(C)(C)C1CCc2[nH]nc(C(=O)NCc3ccc(OC)cc3)c2C1 (centres undefined)	nt	-26.8	nt	nt	nt	nt	nt	nt
COc1ccc(F)cc1C(=O)C1CCCN(Cc2c(C)n(C)n(-c3ccccc3)c2=O)C1 (centres undefined)	-13.6	7.7	102.0	-9.0	89.0	nt	nt	nt
CN(C)c1ccsc1C(=O)NNS(=O)(=O)c1ccc(Cl)cc1	nt	-29.7	nt	nt	nt	nt	nt	nt
CN1Cc2sc(N)c(C#N)c2CC1(C)C	-3.3	-5.9	88.0	-14.0	52.0*[inhibitor]	94.0	4.0	88.0
COc1ccc(CC(=O)OCC(=O)NCc2ccccc2Cl)cc1OC	-3.1	8.8	97.0	-2.0	98.0	nt	nt	nt
COC(=O)c1cc(OC)c(OC)cc1NC(=O)CN1CCCCC1	9.7	nt	-1.0*[inhibitor]	-26.0	-4.0*[inhibitor]	92.0	-10.0	88.0
CN(C)CCCN(C(=O)c1cccs1)c1nc(-c2ccccc2)cs1	-17.5	22.9	101.0	5.0	147.0*	138.0	19.0	109.0
COC(=O)CCC(=O)OC1(C)C(=O)C=C2C=C(C3CC3)N(C3CCCCC3)C=C2C1=O (centres undefined)	nt	-10.0	98.0	6.0	106.0	nt	nt	nt
Cn1c(-c2c(N)n(-c3ccccc3)c3nc4ccccc4nc23)nc2ccccc21	64.1*	11.1	68.0*[inhibitor]	1.0	93.0	106.0	-2.0	106.0
COC(=O)CCC(=O)OC1(C)C(=O)C2=CN(CCc3ccccn3)C(c3ccc(OC)cc3)=CC2=C(Br)C1=O (centres undefined)	nt	nt	93.0	1.0	95.0	nt	nt	nt
CCCCNC(=S)NC(=O)c1ccccc1Br	-7.3	17.3	154.0*	1.0	111.0	98.0	-1.0	102.0
CN1CCN(NC(=O)C2CC2)CC1	-4.7	nt	142.0*	0.0	104.0	106.0	-3.0	103.0
CN(C)c1ccc(C(CN)c2c[nH]c3ccccc23)cc1 (centres undefined)	-10.3	1.5	69.0*[inhibitor]	0.0	110.0	131.0	18.0	97.0
NC(=O)C1CCN(CC(=O)Nc2cccc(C(=O)Nc3cccc(C(F)(F)F)c3)c2)CC1	-8.4	3.8	103.0	14.0	107.0	nt	nt	nt
CCN1CCN(c2ccc(NC(=O)c3cccc(OCc4ccccc4)c3)cc2)CC1	-27.4	-18.6	100.0	34.0	171.0*	147.0	27.0	106.0
